Source: PubChem BioAssay (NCI)
About 83,000 compounds went through this panel and 20% of them were active in at least one assay; those are over-represented in the sample as a whole.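 Testing used 96-well plates and a 48-hour single-concentration exposure. Example: -40 means 40% of the starting cells died.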 Values without a mark were called inactive. The source made the active and inactive calls. Rule for the calls: active = growth percent below 10; inactive = the rest. Where a SMILES comes first, the peptide text is derived from it. [ ]: non-standard residue; d: D form. ξ: configuration not given here. ξD = NC(CC(=O)O)C(=O)O

Experiments:
Assay in all cases: NCI-60 one-dose screen, 48 h (100 = growth as untreated, 0 = no growth, -100 = all killed)
HCT-15 colon = conditions: 10 µM unless noted
HT29 colon = conditions: 10 µM unless noted
SNB-75 CNS = conditions: 10 µM unless noted
U251 CNS = conditions: 10 µM unless noted
PC-3 prostate = conditions: 10 µM unless noted
SK-MEL-5 melanoma = conditions: 10 µM unless noted
UACC-62 melanoma = conditions: 10 µM unless noted
LOX IMVI melanoma = conditions: 10 µM
SK-MEL-28 melanoma = conditions: 10 µM unless noted
SNB-19 CNS = conditions: 10 µM unless noted

NCC(=O)NC(CC(=O)O)C(=O)O (centres undefined) (H-Gly-[ξD]-OH)
growth (HCT-15 colon): 105%
growth (HT29 colon): 98.2%
growth (SNB-75 CNS): 98.6%
growth (U251 CNS): 103%
growth (PC-3 prostate): 86.7%
growth (SK-MEL-5 melanoma): 101%
growth (UACC-62 melanoma): 91.4%
growth (LOX IMVI melanoma): 103%
growth (SK-MEL-28 melanoma): 104%

CN(C)c1ccc(/C=C/c2nccc3ccccc23)cc1
growth (HCT-15 colon): 66.4%
growth (HT29 colon): 98.6%
growth (SNB-75 CNS): 98.8%
growth (SNB-19 CNS): 79.4%
growth (PC-3 prostate): 83.4%
growth (SK-MEL-5 melanoma): 86.7%
growth (UACC-62 melanoma): 60.9%
growth (LOX IMVI melanoma): 87.8%
growth (SK-MEL-28 melanoma): 89.4%

Clc1ccc(Cc2nc3ccccc3s2)cc1
growth (HCT-15 colon): 88%
growth (HT29 colon): 118%
growth (SNB-75 CNS): 83.9%
growth (SNB-19 CNS): 121%
growth (PC-3 prostate): 63%
growth (SK-MEL-5 melanoma): 96.9%
growth (UACC-62 melanoma): 87.7%
growth (LOX IMVI melanoma): 74.3%
growth (SK-MEL-28 melanoma): 112%

CCCCCCC1N=C(N)N=C(N)N1c1cccc(Cl)c1 (centres undefined)
growth (HCT-15 colon): 84.2%
growth (HT29 colon): 17.9%
growth (SNB-75 CNS): -0.752% (active)
growth (SNB-19 CNS): 26.9%
growth (PC-3 prostate): 29.3%
growth (SK-MEL-5 melanoma): 28.3%
growth (LOX IMVI melanoma): 17.1%

CC(C)N=C(N)/N=C(\N)Nc1ccc2ccc3ccccc3c2c1
growth (HCT-15 colon): -91.5% (active)
growth (HT29 colon): -84.4% (active)
growth (SNB-75 CNS): -20.7% (active)
growth (SNB-19 CNS): -92.6% (active)
growth (PC-3 prostate): -7.75% (active)
growth (SK-MEL-5 melanoma): -98.1% (active)
growth (UACC-62 melanoma): -75.6% (active)
growth (SK-MEL-28 melanoma): -78.2% (active)

COc1cc(/C=C/c2ccnc3ccccc23)cc(OC)c1OC
growth (HCT-15 colon): 32.5%
growth (HT29 colon): 11.8%
growth (SNB-75 CNS): -3.85% (active)
growth (U251 CNS): 33.2%
growth (PC-3 prostate): 56.1%
growth (SK-MEL-5 melanoma): 3.09% (active)
growth (UACC-62 melanoma): 38.2%
growth (LOX IMVI melanoma): 26.1%

COc1cc(OC)c(/C=C/c2c3ccccc3cc[n+]2C)c(OC)c1
growth (HCT-15 colon): 97.9%
growth (HT29 colon): 1.89% (active)
growth (SNB-75 CNS): 12.3%
growth (SNB-19 CNS): 35.8%
growth (PC-3 prostate): 19.2%
growth (SK-MEL-5 melanoma): -14% (active)
growth (UACC-62 melanoma): 15.7%
growth (LOX IMVI melanoma): -39.1% (active)
growth (SK-MEL-28 melanoma): 30.1%

O=C(Cc1nc2cc(Cl)c(Cl)cc2nc1CC(=O)c1ccccc1)c1ccccc1
growth (HCT-15 colon): 69.6%
growth (HT29 colon): 65.3%
growth (SNB-75 CNS): 70.4%
growth (U251 CNS): 86.6%
growth (PC-3 prostate): 59.4%
growth (SK-MEL-5 melanoma): 90.3%
growth (UACC-62 melanoma): 56.9%
growth (LOX IMVI melanoma): 62.2%

N#CC1c2ccccc2C=CN1C(=O)CCCl (centres undefined)
growth (HCT-15 colon): 84.9%
growth (HT29 colon): 78.3%
growth (SNB-75 CNS): 75.9%
growth (SNB-19 CNS): 107%
growth (PC-3 prostate): 104%
growth (SK-MEL-5 melanoma): 101%
growth (UACC-62 melanoma): 106%
growth (LOX IMVI melanoma): 32.6%
growth (SK-MEL-28 melanoma): 105%

Cc1ccc2cccc(OC(=O)Nc3cccc(C(F)(F)F)c3)c2n1
growth (HCT-15 colon): 50.9%
growth (HT29 colon): 56.2%
growth (SNB-75 CNS): 87.5%
growth (SNB-19 CNS): 72.1%
growth (SK-MEL-5 melanoma): 86.4%
growth (UACC-62 melanoma): 60.8%
growth (SK-MEL-28 melanoma): 84.6%

CN(C)c1ccc(C(=C2C=CC(=[N+](C)C)C=C2)c2ccc(N(C)C)cc2)cc1
growth (HCT-15 colon): -19.3% (active)
growth (HT29 colon): -19.7% (active)
growth (SNB-75 CNS): -49.7% (active)
growth (SNB-19 CNS): -75.5% (active)
growth (PC-3 prostate): -31.3% (active)
growth (SK-MEL-5 melanoma): -98.8% (active)
growth (UACC-62 melanoma): -54% (active)
growth (LOX IMVI melanoma): -70.2% (active)
growth (SK-MEL-28 melanoma): -79.6% (active)

O=C1C=Cc2ccccc2/C1=C/c1nc(-c2ccccc2)oc1O
growth (HCT-15 colon): 92.4%
growth (HT29 colon): 108%
growth (SNB-75 CNS): 70.8%
growth (SNB-19 CNS): 102%
growth (PC-3 prostate): 89.1%
growth (SK-MEL-5 melanoma): 92.4%
growth (UACC-62 melanoma): 93.8%
growth (LOX IMVI melanoma): 84.8%
growth (SK-MEL-28 melanoma): 106%

c1csc(-c2[nH]nc3c2CCc2ccccc2-3)c1
growth (HCT-15 colon): 30.7%
growth (HT29 colon): 92.4%
growth (SNB-75 CNS): 55.6%
growth (SNB-19 CNS): 70.3%
growth (PC-3 prostate): 81.7%
growth (SK-MEL-5 melanoma): 84.8%
growth (UACC-62 melanoma): 90%
growth (LOX IMVI melanoma): 97.5%
growth (SK-MEL-28 melanoma): 104%

CCc1oc2ccccc2c1C(=O)c1cc(Br)c(O)c(Br)c1
growth (HCT-15 colon): 62.5%
growth (HT29 colon): 89.3%
growth (SNB-75 CNS): 53.7%
growth (SNB-19 CNS): 78.4%
growth (PC-3 prostate): 65.5%
growth (SK-MEL-5 melanoma): 46.1%
growth (UACC-62 melanoma): 38.9%
growth (LOX IMVI melanoma): 62.3%
growth (SK-MEL-28 melanoma): 63.9%

O=C/C=C/c1ccc([N+](=O)[O-])cc1
growth (HCT-15 colon): 105%
growth (HT29 colon): 97.6%
growth (SNB-75 CNS): 98.9%
growth (SNB-19 CNS): 95.3%
growth (PC-3 prostate): 98.7%
growth (SK-MEL-5 melanoma): 102%
growth (UACC-62 melanoma): 98.2%
growth (LOX IMVI melanoma): 83.8%
growth (SK-MEL-28 melanoma): 113%

CCC1C[N+]2=C(c3cc(OC)c(OC)cc3CC2)c2c1cc1n2CCc2cc(OC)c(OC)cc2-1 (centres undefined)
growth (HCT-15 colon): 87.9%
growth (HT29 colon): 41%
growth (SNB-75 CNS): 24.5%
growth (SNB-19 CNS): 33.8%
growth (PC-3 prostate): 17.4%
growth (SK-MEL-5 melanoma): -46.8% (active)
growth (UACC-62 melanoma): 18.7%
growth (LOX IMVI melanoma): 41.7%
growth (SK-MEL-28 melanoma): 32.8%

Cc1cc2cccnc2c2ncccc12
growth (HCT-15 colon): 37%
growth (HT29 colon): 19.7%
growth (SNB-75 CNS): 2.75% (active)
growth (SNB-19 CNS): 34.1%
growth (PC-3 prostate): 47.3%
growth (SK-MEL-5 melanoma): 3.03% (active)
growth (UACC-62 melanoma): 0.859% (active)
growth (LOX IMVI melanoma): 14.8%
growth (SK-MEL-28 melanoma): 32.2%

Oc1ccc(Cl)cc1Cc1cc(Cl)ccc1O
growth (HCT-15 colon): 13.7%
growth (HT29 colon): 86.3%
growth (SNB-75 CNS): 48.3%
growth (SNB-19 CNS): 41.5%
growth (PC-3 prostate): 23.9%
growth (SK-MEL-5 melanoma): 9.09% (active)
growth (LOX IMVI melanoma): 42.9%
growth (SK-MEL-28 melanoma): 35.6%

Nc1nc2ncc(CNc3ccc(C(=O)NC(CCC(=O)NC(CCC(=O)NC(CCC(=O)NC(CCC(=O)NC(CCC(=O)O)C(=O)O)C(=O)O)C(=O)O)C(=O)O)C(=O)O)cc3)nc2c(=O)[nH]1 (centres undefined)
growth (HCT-15 colon): 103%
growth (HT29 colon): 107%
growth (SNB-75 CNS): 107%
growth (U251 CNS): 110%
growth (PC-3 prostate): 100%
growth (SK-MEL-5 melanoma): 94.7%
growth (UACC-62 melanoma): 94.5%
growth (LOX IMVI melanoma): 100%

Cc1cc(=O)oc2cc(O)cc(O)c12
growth (HCT-15 colon): 108%
growth (HT29 colon): 107%
growth (SNB-75 CNS): 98.2%
growth (SNB-19 CNS): 104%
growth (PC-3 prostate): 100%
growth (SK-MEL-5 melanoma): 99.5%
growth (UACC-62 melanoma): 102%
growth (LOX IMVI melanoma): 97.9%
growth (SK-MEL-28 melanoma): 101%

CCCCCCCCCCCCNCCCc1ccccc1
growth (HCT-15 colon): 23.9%
growth (HT29 colon): 7.89% (active)
growth (SNB-75 CNS): 64.7%
growth (SNB-19 CNS): 92.2%
growth (PC-3 prostate): 78.9%
growth (UACC-62 melanoma): 57.2%
growth (SK-MEL-28 melanoma): 73.4%

O=[N+]([O-])/C(=C/c1ccccc1)c1ccccc1
growth (HCT-15 colon): 99.6%
growth (HT29 colon): 99%
growth (SNB-75 CNS): 106%
growth (SNB-19 CNS): 110%
growth (PC-3 prostate): 100%
growth (SK-MEL-5 melanoma): 103%
growth (UACC-62 melanoma): 108%
growth (LOX IMVI melanoma): 96.3%
growth (SK-MEL-28 melanoma): 100%

CC(=O)c1c(O)c(C)c(O)c2c1OC1=CC(=O)C(C(C)=O)C(=O)C12C (centres undefined)
growth (HCT-15 colon): 84.4%
growth (SNB-19 CNS): 96.9%
growth (U251 CNS): 74.9%
growth (PC-3 prostate): 45.3%
growth (SK-MEL-5 melanoma): 90.9%
growth (UACC-62 melanoma): 62.8%

N#Cc1c2ccccc2nc2ccccc12
growth (HT29 colon): 110%
growth (SNB-75 CNS): 97.8%
growth (SNB-19 CNS): 92.1%
growth (U251 CNS): 94.9%
growth (PC-3 prostate): 91%
growth (SK-MEL-5 melanoma): 94.8%
growth (LOX IMVI melanoma): 101%
growth (SK-MEL-28 melanoma): 132%

COc1cc(NC(=O)C2=C(C)NC(C)=C(C(=O)Nc3cc(OC)c(Cl)cc3OC)C2c2cccc([N+](=O)[O-])c2)c(OC)cc1Cl
growth (HCT-15 colon): 14.3%
growth (HT29 colon): 40.6%
growth (SNB-75 CNS): 45.3%
growth (U251 CNS): 31.6%
growth (PC-3 prostate): 16.8%
growth (SK-MEL-5 melanoma): -5.53% (active)
growth (UACC-62 melanoma): 27.6%
growth (LOX IMVI melanoma): 22.8%
growth (SK-MEL-28 melanoma): 24.4%

Cc1cc(Br)c2nsnc2c1[N+](=O)[O-]
growth (HCT-15 colon): 27.4%
growth (SNB-75 CNS): 50.1%
growth (SNB-19 CNS): 52.9%
growth (U251 CNS): 36.9%
growth (PC-3 prostate): 49%
growth (SK-MEL-5 melanoma): 54.1%
growth (UACC-62 melanoma): 56.5%
growth (LOX IMVI melanoma): 8.37% (active)
growth (SK-MEL-28 melanoma): 63.3%

S=C(S)OCN1CCOCC1
growth (HCT-15 colon): 91.3%
growth (HT29 colon): 19.7%
growth (SNB-19 CNS): 103%
growth (PC-3 prostate): 89.6%
growth (SK-MEL-5 melanoma): 101%
growth (UACC-62 melanoma): 98.8%
growth (LOX IMVI melanoma): 63.4%

Nc1ccc(Oc2ccccc2)c(Cl)c1
growth (HCT-15 colon): 92.6%
growth (HT29 colon): 104%
growth (SNB-19 CNS): 102%
growth (PC-3 prostate): 100%
growth (SK-MEL-5 melanoma): 95.6%
growth (UACC-62 melanoma): 107%
growth (LOX IMVI melanoma): 103%
growth (SK-MEL-28 melanoma): 106%
